Assay results from PubChem BioAssay.
Active and inactive are the calls of the source.

Columns and labels:
[1] = system: Plasmodium falciparum Sir2 (PF13_0152, Sir2A); test: pfSir2 binders on small-molecule microarrays, primary screen, biochemical, small-molecule microarray, 635 nm fluorescence (AID 1098); conditions: small-molecule microarray binding, fluorescence 635 nm; higher = more signal;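 also: score merges spot fluorescence intensity with its signal-to-noise ratio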
[2] = small-molecule microarray binders of probe aDKK1, primary screen, biochemical, biotinylated probe, 635/667 nm fluorescence (AID 1099); conditions: higher = more signal;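 also: score merges 667nm spot fluorescence with signal to noise across triplicate slides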
[3] = small-molecule microarray binders of probe aCHRDL2, primary screen, biochemical, biotinylated probe, 635/667 nm fluorescence (AID 1100); conditions: higher = more signal
[4] = splicing luciferase reporter signal modulators, primary screen, spliceosome inhibition project, cell-based, HEK293, splice +/- reporter (AID 1101); conditions: luminescence, 24 h, higher = more signal, called active from +8 up or from −8 down;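 also: HEK293 cells carrying a splicing-competent luciferase reporter gene; test concentration not given here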
[5] = target: Fibroblast growth factor 10 (Homo sapiens) (UniProt O15520); test: FGF10 binders on small-molecule microarrays, primary screen, biochemical, small-molecule microarray, 635 nm fluorescence (AID 1102); conditions: FGF10 binding, fluorescence 635 nm, higher = more signal
[6] = system: glycogen synthase kinase-3 (GSK3A per assay name; protocol says GSK3B); test: GSK3 binders on small-molecule microarrays, primary screen, biochemical, small-molecule microarray, 635 nm fluorescence, GSK3A (AID 1103); conditions: small-molecule microarray binding, fluorescence 635 nm; higher = more signal; also: the record names both GSK3A and GSK3B
[7] = target: Epidermal growth factor receptor (Homo sapiens) (UniProt P00533); test: EGFR binders on small-molecule microarrays, primary screen, biochemical, small-molecule microarray, 635 nm fluorescence (AID 1104); conditions: EGFR binding, higher = more signal;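 also: score merges 667 nm emission intensity with spot signal to noise over triplicate slides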
[8] = target: Follistatin-related protein 3 (Homo sapiens) (UniProt O95633); test: FSTL3 binders on small-molecule microarrays, primary screen, biochemical, small-molecule microarray, 635 nm fluorescence (AID 1105); conditions: FSTL3 binding, higher = more signal;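 also: score merges emission near 667 nm and signal to noise per printed spot across three slides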
[9] = target: Dickkopf-related protein 1 (Homo sapiens) (UniProt O94907); test: DKK1 binders on small-molecule microarrays, primary screen, biochemical, small-molecule microarray, 635 nm fluorescence scan (AID 1106); conditions: DKK1 binding, higher = more signal;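 also: score merges emission near 667 nm with signal to noise over three replicate slides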
[10] = system: Inhibin beta A chain (activin A); test: INHBA (activin A) binders on microarrays, primary screen, biochemical, small-molecule microarray, 635 nm fluorescence scan (AID 1107); conditions: small-molecule microarray binding, higher = more signal;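 also: mouse activin A protein probed at 4.33 µg/mL on printed slides; score merges bound-protein fluorescence near 667 nm with spot signal-to-noise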
[11] = system: Human papillomavirus type 1a protein E7 (residues 44-93); test: HPV1a E7 fragment binders on microarrays, primary screen, biochemical, small-molecule microarray, residues 44-93, 635 nm fluorescence (AID 1108); conditions: small-molecule microarray binding, fluorescence 635 nm; higher = more signal;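 also: E7 fragment applied at 1 µg/mL in TBST for 1 h at 4 C; score combines spot fluorescence with its signal to noise ratio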
[12] = modulators of HCV replicon luciferase signal, primary screen, HCV replication inhibitor project, Huh7 cells, luciferase reporter (AID 1109); conditions: 48 h, higher = more signal;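 also: huh7 hepatoma cells harbouring a luciferase neomycin HCV replicon reporter; luciferase luminescence as measure of HCV replicon replication; test concentration not given here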
[13] = target: Left-right determination factor 2 (Homo sapiens) (UniProt O00292); test: LEFTY2 binders on small-molecule microarrays, primary screen, biochemical, small-molecule microarray, 635 nm fluorescence scan (AID 1110); conditions: LEFTY2 binding, higher = more signal
[14] = target: Calmodulin-1 (Homo sapiens) (UniProt P0DP23); test: CALM1 binders on microarrays, EGTA buffer, profiling panel, biochemical, small-molecule microarray, Cy5-labelled CALM1 (AID 1111); conditions: Cy5-CALM1 binding fluorescence, higher = more signal;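 also: labelled calmodulin applied in Tris saline Tween buffer holding calcium plus EGTA and DTT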
[15] = target: Calmodulin-1 (Homo sapiens) (UniProt P0DP23); test: calcium-bound CALM1 binders on microarrays, profiling panel, artefact control for SMM control-protein annotation, biochemical, small-molecule microarray, Cy5-labelled CALM1, plus calcium (AID 1112); conditions: Cy5-CALM1 binding fluorescence, higher = more signal;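 also: score merges spot fluorescence with signal to noise from triplicate slides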
[16] = small-molecule microarray binders of probe aWnt5a, primary screen, biochemical, biotinylated probe, 635/667 nm fluorescence (AID 1113); conditions: higher = more signal;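 also: score merges 667 nm fluorescence intensity with signal-to-noise per printed feature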
[17] = small-molecule microarray binders of probe aShh, primary screen, biochemical, biotinylated probe, 635/667 nm fluorescence (AID 1114); conditions: higher = more signal;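 also: probe is biotin-labelled aShh protein from a stem cell growth factor screen; measures binding of labelled protein to compounds printed on the slide; score merges feature fluorescence at 667 nm with signal-to-noise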
[18] = small-molecule microarray binders of probe aNog, primary screen, biochemical, biotinylated probe, 635/667 nm fluorescence (AID 1115); conditions: higher = more signal;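 also: probe is biotinylated aNog protein used at 0.15 µg/mL for 1 h at 4 C; z-score combines 667 nm fluorescence of each spot with its signal to noise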
[19] = target: Torsin-1A-interacting protein 1 (Homo sapiens) (UniProt Q5JTV8); test: LAP1 binders from COS7 cell lysate, primary screen, small-molecule microarray, 635/667 nm fluorescence (AID 1116); conditions: COS7-hLAP1 lysate binding, 635 nm fluorescence, higher = more signal
[20] = target: Alpha-bungarotoxin (Bungarus multicinctus) (UniProt P60615); test: alpha-bungarotoxin binders on microarray, profiling panel, artefact control for SMM control protein annotation, biochemical, small-molecule microarray, Alexa647 label, 635/667 nm fluorescence (AID 1117); conditions: alpha-BTX-A647 binding fluorescence, higher = more signal
Chain of Alpha-bungarotoxin (Bungarus multicinctus) (P60615 whole entry, looked up): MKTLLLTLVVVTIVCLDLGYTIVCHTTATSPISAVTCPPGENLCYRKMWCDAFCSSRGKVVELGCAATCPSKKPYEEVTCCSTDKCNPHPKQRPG

Chain of Follistatin-related protein 3 (Homo sapiens) (O95633 whole entry, looked up): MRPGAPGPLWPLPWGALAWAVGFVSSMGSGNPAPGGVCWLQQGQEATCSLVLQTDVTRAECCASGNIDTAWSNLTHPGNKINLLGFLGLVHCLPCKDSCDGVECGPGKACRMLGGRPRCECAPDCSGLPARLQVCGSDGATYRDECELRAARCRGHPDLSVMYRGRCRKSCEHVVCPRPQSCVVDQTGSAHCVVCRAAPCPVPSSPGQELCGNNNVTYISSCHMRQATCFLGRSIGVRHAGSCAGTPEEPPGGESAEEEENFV
Chain of Torsin-1A-interacting protein 1 (Homo sapiens) (Q5JTV8 whole entry, looked up): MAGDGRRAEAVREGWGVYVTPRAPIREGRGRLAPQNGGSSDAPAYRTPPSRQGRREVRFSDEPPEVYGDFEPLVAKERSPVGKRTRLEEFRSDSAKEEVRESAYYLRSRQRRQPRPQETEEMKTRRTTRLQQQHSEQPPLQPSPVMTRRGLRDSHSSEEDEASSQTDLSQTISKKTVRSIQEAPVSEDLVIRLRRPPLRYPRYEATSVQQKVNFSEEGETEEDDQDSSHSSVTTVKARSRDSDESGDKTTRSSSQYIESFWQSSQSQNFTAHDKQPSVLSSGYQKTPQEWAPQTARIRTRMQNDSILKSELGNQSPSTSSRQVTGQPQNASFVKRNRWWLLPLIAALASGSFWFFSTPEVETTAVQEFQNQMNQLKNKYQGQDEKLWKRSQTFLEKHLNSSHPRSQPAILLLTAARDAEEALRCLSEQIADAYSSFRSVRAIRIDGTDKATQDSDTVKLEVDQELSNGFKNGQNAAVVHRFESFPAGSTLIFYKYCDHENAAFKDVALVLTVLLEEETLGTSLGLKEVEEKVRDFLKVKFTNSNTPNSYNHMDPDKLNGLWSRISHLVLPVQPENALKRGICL
Chain of Fibroblast growth factor 10 (Homo sapiens) (O15520 whole entry, looked up): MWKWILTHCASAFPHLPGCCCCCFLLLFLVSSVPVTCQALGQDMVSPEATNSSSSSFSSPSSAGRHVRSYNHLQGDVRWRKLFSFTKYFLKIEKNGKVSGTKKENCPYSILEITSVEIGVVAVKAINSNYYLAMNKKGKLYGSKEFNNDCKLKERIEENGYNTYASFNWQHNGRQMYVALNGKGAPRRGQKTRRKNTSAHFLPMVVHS
Chain of Dickkopf-related protein 1 (Homo sapiens) (O94907 whole entry, looked up): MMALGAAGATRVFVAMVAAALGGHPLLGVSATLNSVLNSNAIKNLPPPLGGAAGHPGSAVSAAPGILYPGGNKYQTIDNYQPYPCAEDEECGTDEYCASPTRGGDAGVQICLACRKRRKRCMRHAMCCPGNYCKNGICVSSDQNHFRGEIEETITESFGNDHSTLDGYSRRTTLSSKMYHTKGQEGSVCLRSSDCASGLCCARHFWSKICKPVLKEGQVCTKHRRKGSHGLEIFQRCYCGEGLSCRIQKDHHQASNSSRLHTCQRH
Chain of Epidermal growth factor receptor (Homo sapiens) (P00533 whole entry, looked up): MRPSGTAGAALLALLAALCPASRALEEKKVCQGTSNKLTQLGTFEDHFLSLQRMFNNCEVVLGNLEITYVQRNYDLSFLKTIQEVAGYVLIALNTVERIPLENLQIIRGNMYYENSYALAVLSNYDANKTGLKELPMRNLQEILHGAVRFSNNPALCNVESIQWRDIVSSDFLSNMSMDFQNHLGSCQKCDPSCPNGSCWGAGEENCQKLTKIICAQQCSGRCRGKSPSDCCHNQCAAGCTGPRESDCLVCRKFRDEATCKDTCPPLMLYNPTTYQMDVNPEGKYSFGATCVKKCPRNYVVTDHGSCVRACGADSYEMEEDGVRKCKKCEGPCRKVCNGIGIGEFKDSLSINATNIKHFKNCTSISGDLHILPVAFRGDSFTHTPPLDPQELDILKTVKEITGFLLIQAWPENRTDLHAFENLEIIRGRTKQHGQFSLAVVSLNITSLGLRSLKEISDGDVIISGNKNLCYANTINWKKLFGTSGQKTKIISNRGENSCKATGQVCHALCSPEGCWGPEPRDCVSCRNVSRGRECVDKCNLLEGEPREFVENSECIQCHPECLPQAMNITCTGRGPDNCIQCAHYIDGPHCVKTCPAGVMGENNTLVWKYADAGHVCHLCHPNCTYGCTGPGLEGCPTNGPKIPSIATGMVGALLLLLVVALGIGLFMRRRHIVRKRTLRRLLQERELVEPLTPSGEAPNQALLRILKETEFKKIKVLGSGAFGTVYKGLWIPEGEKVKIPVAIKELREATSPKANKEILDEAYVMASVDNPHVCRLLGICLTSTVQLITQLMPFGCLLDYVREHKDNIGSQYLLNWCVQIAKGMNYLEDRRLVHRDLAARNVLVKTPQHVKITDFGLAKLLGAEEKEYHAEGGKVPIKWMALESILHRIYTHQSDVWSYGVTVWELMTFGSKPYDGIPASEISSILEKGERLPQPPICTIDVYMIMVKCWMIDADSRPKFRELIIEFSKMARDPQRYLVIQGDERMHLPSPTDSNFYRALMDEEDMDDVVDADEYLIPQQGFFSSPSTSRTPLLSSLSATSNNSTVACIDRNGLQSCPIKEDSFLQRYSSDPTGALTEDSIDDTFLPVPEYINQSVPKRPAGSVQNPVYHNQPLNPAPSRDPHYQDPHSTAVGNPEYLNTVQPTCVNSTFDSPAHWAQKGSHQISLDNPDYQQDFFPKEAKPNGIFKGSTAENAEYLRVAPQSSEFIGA
Chain of Left-right determination factor 2 (Homo sapiens) (O00292 whole entry, looked up): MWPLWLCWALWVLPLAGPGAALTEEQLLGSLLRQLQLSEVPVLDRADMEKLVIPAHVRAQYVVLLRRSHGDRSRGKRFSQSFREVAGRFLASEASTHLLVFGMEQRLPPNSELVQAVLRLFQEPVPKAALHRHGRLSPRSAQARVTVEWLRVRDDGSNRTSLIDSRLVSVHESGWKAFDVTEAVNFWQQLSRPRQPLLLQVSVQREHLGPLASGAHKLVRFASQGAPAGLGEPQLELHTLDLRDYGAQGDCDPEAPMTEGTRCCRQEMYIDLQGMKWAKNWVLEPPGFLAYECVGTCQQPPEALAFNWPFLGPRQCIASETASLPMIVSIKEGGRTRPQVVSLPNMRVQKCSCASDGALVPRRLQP

SMILES | composite z-score [1] | composite z-score [2] | composite z-score [3] | z-score [4] | composite z-score [5] | composite z-score [6] | composite z-score [7] | composite z-score [8] | composite z-score [9] | composite z-score [10] | composite z-score [11] | z-score [12] | composite z-score [13] | composite z-score [14] | composite z-score [15] | composite z-score [16] | composite z-score [17] | composite z-score [18] | composite z-score [19] | composite z-score [20]
CCOC(=O)[C@H](CC(C)C)NC(=O)CCC1CC(OC(=O)NCc2cccc3ccccc23)CC2(CCCC(COC(=O)NCCOC)O2)O1 (stereo not given in full) | 0.546 | -0.164 | -0.401 | -1.8 (inactive) | 0.799 | 1.3 | 0.412 | 1.17 | 0.358 | -0.0748 | 1.34 | 0.339 | 0.629 | -0.24 | -0.418 | -0.116 | -0.128 | -0.0653 | 0.481 | 0.0702
O=C1[C@H]2[C@H]3[C@H](O)[C@H](O)CC(=NOCc4ccccc4)[C@@H]3CC[C@H]2C(=O)N1Cc1ccc2c(c1)OCO2 | 0.0183 | -0.225 | -0.453 | 0.631 (inactive) | 0.32 | -0.0163 | 0.317 | 0.517 | 0.472 | 0.45 | 0.0666 | -0.276 | 0.517 | -0.206 | -0.211 | -0.091 | -0.154 | -0.23 | 0.366 | 0.576
CCN1C(=O)[C@@H]2[C@H]3C(=CC[C@@H]2C1=O)C1(OCCCO1)[C@H]1O[C@H]1[C@H]3O | 0.416 | 0.195 | -0.0468 | -9.75 (active) | 1.39 | 1.34 | 0.286 | 1.22 | 0.739 | -0.0212 | 1.38 | -4.67 | 0.352 | 0.669 | -0.536 | 0.0293 | -0.304 | 0.194 | 1.27 | 0.857
CC1O[C@H]2C3=C(C(=O)[C@@H]4O[C@@H]4[C@H]3O)[C@@H]1C1[C@@H](C)OC=C3[C@H](O)C4O[C@@H]4C(=NOCc4ccccc4)[C@]312 (stereo not given in full) | 0.0395 | -0.129 | -0.326 | -0.469 (inactive) | 0.0791 | -0.14 | 0.191 | -0.3 | 0.155 | 0.121 | -0.768 | -3.71 | 0.18 | -0.472 | -0.177 | -0.0519 | 0.225 | -0.347 | -0.192 | -0.725
COc1cccc([C@H]2Oc3ccc(OC)cc3C(=NOC(C)CN3CCCCc4nc(C)c(C)cc43)[C@@H]2O)c1 (stereo not given in full) | -0.0106 | -0.151 | -0.223 | -0.49 (inactive) | 0.422 | -0.313 | 0.132 | 0.179 | 0.064 | 0.937 | -0.168 | -2.48 | 0.321 | 0.147 | -0.861 | -0.148 | 0.151 | -0.219 | 0.29 | 0.385
O=C(NN=C1C[C@@H](O)[C@@H](O)[C@@H]2[C@@H]3C(=O)N(Cc4ccccc4)C(=O)[C@@H]3CC[C@@H]12)OCc1ccccc1 | 0.0168 | -0.293 | -0.284 | -0.566 (inactive) | 0.0818 | 0.329 | 0.263 | 0.31 | 0.357 | 0.198 | -0.572 | 0.104 | 0.401 | -0.619 | -0.786 | -0.143 | -0.197 | -0.223 | -0.0694 | 0.0077
CCOC(=O)NN=C1C[C@@H](O)[C@@H](O)[C@@H]2[C@@H]3C(=O)N(c4cccc(Oc5ccccc5)c4)C(=O)[C@@H]3CC[C@@H]12 | 0.933 | -0.27 | -0.187 | 0.0999 (inactive) | 1.13 | -0.652 | 0.164 | -0.329 | -0.313 | -0.237 | -0.269 | -0.912 | 0.144 | -0.0069 | -0.434 | -0.0165 | -0.32 | -0.444 | -0.127 | 1.32
C[C@@H]1C=CCC(=O)OC[C@H]2O[C@@H](C=C[C@@H]2O)[C@H](C)C=CCC(=O)OC1 | 1.29 | -0.594 | -1.55 | -0.813 (inactive) | 1.1 | 0.963 | 1.23 | 1.59 | 1.53 | 1.91 | -1.9 | -0.362 | 1.59 | -1.35 | -2.47 | -0.359 | -0.0626 | -0.285 | 0.113 | 0.981
O=C(C=Cc1ccc2c(c1)OCO2)c1ccc(F)cc1 | 0.818 | -0.136 | -0.459 | -0.603 (inactive) | 0.498 | -0.296 | 0.549 | 0.801 | 1.52 | 0.239 | -0.9 | 2.84 | 0.976 | -0.481 | -1.41 | -0.0455 | 0.297 | -0.126 | 0.569 | 0.444
COC(=O)CC=C[C@@H](C)[C@@H](C=NO[C@@H](C)c1cn([C@H](CO)Cc2ccccc2)nn1)OC | 0.361 | -0.435 | -0.572 | -0.772 (inactive) | 0.229 | 0.165 | 0.523 | 0.31 | 0.498 | -0.163 | 0.939 | 0.0629 | 0.499 | -1.04 | -1.48 | -0.0944 | -0.138 | 0.15 | -0.0644 | -0.027
CCN1C(=O)[C@H]2[C@H]3[C@H](O)[C@H](O)CC(=O)[C@H]3CC[C@H]2C1=O | 0.519 | -0.106 | -0.721 | 0.691 (inactive) | 0.406 | 0.713 | 0.371 | 0.396 | 0.776 | -0.249 | 0.566 | -0.693 | 0.872 | -0.123 | -0.448 | -0.0472 | 0.0278 | -0.158 | 0.161 | 0.113
CCCNC(=O)OC[C@H]1O[C@H](CCON=C(C)CCN2CCc3nc(CC)c(CC)cc3C2)C=C[C@@H]1Oc1ccc(OC)cc1 | 0.865 | -0.231 | -0.163 | -1.02 (inactive) | -0.423 | -0.687 | 0.159 | 0.125 | 0.192 | 0.886 | -0.263 | -3.27 | 0.223 | -0.254 | -0.875 | -0.034 | -0.154 | -0.4 | 0.345 | 0.381
